# Data reported in the supplement of paper PMC6555819.
# System: RXRa DBDmut IVT, anti-RXR (DBD mutation: RXRa K156A/R161A, NR concentration 90 nM)
# Assay: PBM binding z-score (relative to random genomic background probes); higher = stronger binding; sequences stand for … in GC…GCGATTGACAGCGTAGAATGAAGG
# Outline: (§1)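 Binding buffer was PBS pH 7.4 with 2% milk, 0.02% Triton X-100, 1 mM DTT, 0.2 mg/mL BSA and 0.4 mg/ml salmon testes DNA. In it, ligand-free nuclear receptor dimers were incubated 1 h on custom Agilent 4×180K protein-binding microarrays carrying double-stranded probes. Antibodies against each partner (one per run) detected binding, and z-scores were calculated against random background probes after regression normalization of scanned fluorescence.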
row,Sequence,PBM binding z-score
1,TCATATAGGTGATACAGGTGAAAGTCGGCATCTA,1.16
2,ACTAGTTGGTCAGCTGTGGTCACACACAATTCGG,0.13
3,GCTCGGAGGACAGGGTCAGAGCTTTGTCCGTAGA,0.265
4,AATACAGGGTCACTAGCCCAGAGTAGGTACGAAT,2.61
5,TAGCCTAGGGCATTGGGCCAGTATAGTACGCATC,-0.706
6,TCTGCTAGGTCAACGATGGTCATCTAATCTGCTA,1.07
7,CCTCGGAGGACAACAGGAGGACAGAGCTGCCAGA,-0.107
8,TAACCTAGGTCATGGGCCAGTATACCACGCGAAC,1.07
9,CGTCCATGGTCAGAGAGGTCAGTGAATGCCGAGT,0.839
10,CCGAGTAGGTTATGGGGCATTTAGGCAACGGTGA,0.127
11,TCTACCAGGCCAGAGGGTCACTCAAGAGGTACGG,0.518
12,AGAACGAGGGCAATGAGTTGATAGCACGGGTGGC,1.78
13,ACAGACAGGTGATGACGGTAACTCAGGCTATCAT,-0.0365
14,GCTCGGAGGACAAGGTCAGCGCTTTGTCCGTAGA,0.531
15,CAAATTAGGTCACAGAGGTCAAAGTCCGTGCGTA,3.72
16,ACAGACAGGTGATGAAGGTAACCCAGGCTATCAT,-0.925
17,TTTTGTAGATCAGCAGGTTAAGAAAGCTGGCCAA,-0.708
18,CGTCCAAGGTCAGAGTGGTCAGTGAATGCCGAGT,2.94
19,CGAACTAGGTCATTGCCAGGACAGTGAATAGTAA,2.5
20,ACTAGTTGGTCTGCTGAGGTCACACACAATTCGG,1.37

row,Sequence,PBM binding z-score
1,ATCGAAAGGTCGACGTGAGTATAGAGAAAGGGAA,1.34
2,AATACAGGGTCATCGTAGGCCAAAGTACGCACAG,3.63
3,GCTGCTTGGTCAGGTTGGTCAGCTAACGGGTACG,0.0173
4,TCTTGTAGATCAACAGGACGTTAAGAAAGATCGA,0.714
5,TATACAGGGTCCAAGGCCAGAGTACGAATGTCGA,1.17
6,TCTTGTAGATCAAGCAAGTTAAGAAAGCCTGAGT,0.582
7,GCTGCTAGGTCAGGTTGGTCAGCTACCGGGTACG,0.371
8,CGTCCAAGGTCAATGCTAGGTCATTGAAAGCATT,3.83
9,TCATATAGGTAAAACAGGTGAAAGTCGGCATCTA,1.71
10,AGACTGAGGTTATTAAGATCAGGGAATTGCGGTC,1.53
11,ATCGTAAGGTCGACGAGGTGAGTATACACCGTTT,1.37
12,CGTCCTAGGTCAGAGAGGTCAGTGAATGCCGAGT,1.92
13,CCTCGGAAGACAACAGGAGGTCAGAGCTGCCAGA,-0.3
14,TAACCTAGGTCAGATCGGGCCAGTATACGCTATA,0.17
15,AATCAAAGTTCAGGACGAGGTAACGTAAAGCACG,2.68
16,CCGACTGGGGCAGAAAGGTTATCATACCATCCGG,-0.376
17,CGAACTAGGTCATTGACAGGACAGTGCATAGTAA,2.22
18,TATACAGGGGCAAAGGCCAGAGTACGAATGTCGA,0.806
19,CGAACTAGGTCATTGACAGGACAGTGATTAGTAA,2.49
20,AGAACGAGGTTACCAAAGATCAGGGAAACGCTTG,0.737

# System: RXRa homodimer (NR concentration 180 nM)
# Assay: as above
# Outline: as §1
row,Sequence,PBM binding z-score
1,TCATATAGGTGATACAGGTGAAAGTCGGCATCTA,1.34
2,ACTAGTTGGTCAGCTGTGGTCACACACAATTCGG,0.281
3,GCTCGGAGGACAGGGTCAGAGCTTTGTCCGTAGA,2.69
4,AATACAGGGTCACTAGCCCAGAGTAGGTACGAAT,5.17
5,TAGCCTAGGGCATTGGGCCAGTATAGTACGCATC,0.0585
6,TCTGCTAGGTCAACGATGGTCATCTAATCTGCTA,2.9
7,CCTCGGAGGACAACAGGAGGACAGAGCTGCCAGA,0.167
8,TAACCTAGGTCATGGGCCAGTATACCACGCGAAC,4.02
9,CGTCCATGGTCAGAGAGGTCAGTGAATGCCGAGT,2.97
10,CCGAGTAGGTTATGGGGCATTTAGGCAACGGTGA,0.632
11,TCTACCAGGCCAGAGGGTCACTCAAGAGGTACGG,2.92
12,AGAACGAGGGCAATGAGTTGATAGCACGGGTGGC,0.91
13,ACAGACAGGTGATGACGGTAACTCAGGCTATCAT,0.15
14,GCTCGGAGGACAAGGTCAGCGCTTTGTCCGTAGA,3.07
15,CAAATTAGGTCACAGAGGTCAAAGTCCGTGCGTA,7.43
16,ACAGACAGGTGATGAAGGTAACCCAGGCTATCAT,0.473
17,TTTTGTAGATCAGCAGGTTAAGAAAGCTGGCCAA,0.104
18,CGTCCAAGGTCAGAGTGGTCAGTGAATGCCGAGT,3.42
19,CGAACTAGGTCATTGCCAGGACAGTGAATAGTAA,2.73
20,ACTAGTTGGTCTGCTGAGGTCACACACAATTCGG,3.45

row,Sequence,PBM binding z-score
1,ATCGAAAGGTCGACGTGAGTATAGAGAAAGGGAA,3.94
2,AATACAGGGTCATCGTAGGCCAAAGTACGCACAG,6.87
3,GCTGCTTGGTCAGGTTGGTCAGCTAACGGGTACG,-0.438
4,TCTTGTAGATCAACAGGACGTTAAGAAAGATCGA,0.45
5,TATACAGGGTCCAAGGCCAGAGTACGAATGTCGA,0.823
6,TCTTGTAGATCAAGCAAGTTAAGAAAGCCTGAGT,-0.066
7,GCTGCTAGGTCAGGTTGGTCAGCTACCGGGTACG,0.808
8,CGTCCAAGGTCAATGCTAGGTCATTGAAAGCATT,6
9,TCATATAGGTAAAACAGGTGAAAGTCGGCATCTA,1.1
10,AGACTGAGGTTATTAAGATCAGGGAATTGCGGTC,1.54
11,ATCGTAAGGTCGACGAGGTGAGTATACACCGTTT,3.01
12,CGTCCTAGGTCAGAGAGGTCAGTGAATGCCGAGT,4.49
13,CCTCGGAAGACAACAGGAGGTCAGAGCTGCCAGA,1.69
14,TAACCTAGGTCAGATCGGGCCAGTATACGCTATA,1.94
15,AATCAAAGTTCAGGACGAGGTAACGTAAAGCACG,2.92
16,CCGACTGGGGCAGAAAGGTTATCATACCATCCGG,1.67
17,CGAACTAGGTCATTGACAGGACAGTGCATAGTAA,2.43
18,TATACAGGGGCAAAGGCCAGAGTACGAATGTCGA,1.49
19,CGAACTAGGTCATTGACAGGACAGTGATTAGTAA,2.47
20,AGAACGAGGTTACCAAAGATCAGGGAAACGCTTG,2.66
